Laboratory results: PubChem BioAssay (NCI)
About 79,000 compounds went through this panel and 15% of them were active in at least one assay; those are over-represented in the sample as a whole. Values without a mark were called inactive. Activity calls are given as the source filed them. No stated cut-off is given here; in the data, active means growth inhibition above about 70%; inactive means the rest.

How the values were obtained:
[1] = NCI Yeast Anticancer Drug Screen. Data for the rad50 strain (AID 155);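 further: 0% = growth of vehicle-only cultures of the same strain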; settings: S. cerevisiae rad50 strain growth inhibition, stronger effect = higher value
Procedure, shortened: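 A DNA repair-deficient yeast mutant serves as the test organism; compound-induced growth inhibition is calculated against vehicle-treated cells.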

[2] = NCI Yeast Anticancer Drug Screen. Data for the mec2-1 strain (AID 157); settings: S. cerevisiae mec2-1 strain, stronger effect = higher value
Procedure, shortened: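 Mutant yeast (mec2-1) grown with compound; growth inhibition relative to vehicle control reported.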

[3] = NCI Yeast Anticancer Drug Screen. Data for the sgs1 mgt1 strain (AID 161);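 further: 0% = growth of cultures given vehicle only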; settings: S. cerevisiae sgs1 mgt1 strain, stronger effect = higher value
Procedure, shortened: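 Growth of a repair-deficient yeast mutant was monitored after compound treatment and expressed as inhibition relative to vehicle-treated cultures.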

[4] = NCI Yeast Anticancer Drug Screen. Data for the cln2 rad14 strain (AID 165);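 further: 0% = growth equal to vehicle treated cultures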; settings: S. cerevisiae cln2 rad14 strain, stronger effect = higher value
Procedure, shortened: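 Readout is yeast growth inhibition versus vehicle-treated controls, using a strain with cln2 and rad14 alterations exposed to compound.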

[5] = NCI Yeast Anticancer Drug Screen. Data for the bub3 strain (AID 167); settings: S. cerevisiae bub3 mutant strain, stronger effect = higher value
Procedure, shortened: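 Inhibition values come from growth of compound-treated mutant yeast normalised to vehicle-treated controls.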

[6] = NCI Yeast Anticancer Drug Screen. Data for the mlh1 rad18 strain (AID 175); settings: S. cerevisiae mlh1 rad18 strain growth inhibition, stronger effect = higher value
Procedure, shortened: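 Genetically defined yeast (DNA repair-deficient) exposed to compounds; growth inhibition determined relative to vehicle.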

[7] = at 5.0 µM (retest, dose inferred, filed as 0.5)
[8] = at 50.0 µM (retest, dose inferred, filed as 5.0)

Row | SMILES | growth inhibition [1, 7] | growth inhibition [1, 8] | growth inhibition ([1]; at 50.0 µM) | growth inhibition [2, 7] | growth inhibition [2, 8] | growth inhibition ([2]; at 50.0 µM) | growth inhibition [3, 7] | growth inhibition [3, 8] | growth inhibition ([3]; at 50.0 µM) | growth inhibition [4, 7] | growth inhibition [4, 8] | growth inhibition ([4]; at 50.0 µM) | growth inhibition [5, 7] | growth inhibition [5, 8] | growth inhibition ([5]; at 50.0 µM) | growth inhibition [6, 7] | growth inhibition [6, 8] | growth inhibition ([6]; at 50.0 µM)
1 | c1ccc(CSc2nnc(SCc3ccccc3)c3[nH]cnc23)cc1 | -3% | 33% | 61.4% | -7% | 38% | 46.9% | -1% | 45% | 46.1% | -4% | 23% | 56% | -3% | 45% | 50.1% | -6% | 34% | 11.9%
2 | Oc1ccc(Cc2cc(Cl)cc(Cl)c2O)cc1Cl | 84% (active) | 100% (active) | 99.5% (active) | 84% (active) | 99% (active) | 99.7% (active) | 68% | 99% (active) | 99.4% (active) | 91% (active) | 99% (active) | 99.3% (active) | 70% (active) | 100% (active) | 99.3% (active) | 94% (active) | 100% (active) | 99.2% (active)
3 | c1ccc(-n2c3ccccc3c3ccccc32)cc1 | 4% | 11% | 86.7% (active) | 4% | 3% | 82.2% (active) | 1% | 9% | 88.2% (active) | 1% | -12% | 37.9% | 5% | 21% | 88.2% (active) | -1% | 11% | 84.5% (active)
4 | C=C1CC/C=C(/C(=O)O)CC[C@H]2[C@@H]1CC2(C)C | -5% | 58% | 63.6% | 4% | 71% (active) | 60.1% | 3% | 68% | 57.4% | -6% | 50% | 53.6% | 0% | 78% (active) | 69.5% | -1% | 74% (active) | 53.2%
5 | CC(O)CCc1nc2ccccc2[nH]1 (stereo not given) | 3% | -4% | 17.3% | 2% | -3% | 3.15% | -1% | 0% | -1.3% | 2% | 27% | 57.2% | 3% | 6% | -6.65% | 0% | -8% | 11.7%
6 | Cc1ccccc1N1C(=O)C(=O)c2cccc(C)c21 | 2% | 98% (active) | 99.2% (active) | 0% | 99% (active) | 99.5% (active) | 1% | 99% (active) | 99.7% (active) | 1% | 98% (active) | 97% (active) | 2% | 99% (active) | 99.8% (active) | 0% | 99% (active) | 83.1% (active)
7 | CCO/C=C1N=C(/C=C/c2ccc(Cl)cc2)OC/1=O | 5% | 31% | 28.4% | 7% | 13% | 32.8% | 14% | 19% | 47% | 8% | 43% | -38.7% | 14% | 29% | 22.6% | 1% | 25% | 40.8%
8 | CN(C)c1ccc(-c2c(C#N)c(-c3ccccc3)n(NS(=O)(=O)c3ccccc3)c(=O)c2C#N)cc1 | 19% | 36% | 71% (active) | 23% | 32% | 75.5% (active) | 34% | 50% | 75.2% (active) | 44% | 53% | 80.8% (active) | 54% | 51% | 76.2% (active) | 17% | 31% | 72.2% (active)
9 | CC(C)OC(=S)SSSC(=S)OC(C)C | 6% | 99% (active) | 99.5% (active) | 13% | 99% (active) | 99.5% (active) | 9% | 98% (active) | 99.7% (active) | 0% | 97% (active) | 68.2% | 6% | 99% (active) | 99.7% (active) | 9% | 98% (active) | 95.5% (active)
10 | Cc1ccc(NCCN(C)C)c2c(=O)c3ccc(O)cc3sc12 | 56% | 96% (active) | 98.5% (active) | -3% | 82% (active) | 98.9% (active) | -1% | 88% (active) | 93% (active) | -3% | 85% (active) | 63.5% | -1% | 84% (active) | 98.2% (active) | 5% | 94% (active) | 99.2% (active)
